In article PMC4336329 (PLoS ONE, 2015):
Among all 310,000 compounds or so, about 14,000 (4.5%) showed an effect of 50% or more. The effect is printed as a negative number. The sample holds strong results, similar compounds and a random draw of the others, so the mix is not that of the screen.
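Further: peak tail current of the secondary pulse compared with the same well before compound.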

Each molecule was assayed against human ether-à-go-go-related gene (hERG) potassium channel (human, UniProt Q12809) (assay: primary screen, population patch clamp on CHO cells stably expressing hERG; higher = less effect of the substance).
human ether-à-go-go-related gene (hERG) potassium channel, sequence (Q12809 whole entry, looked up): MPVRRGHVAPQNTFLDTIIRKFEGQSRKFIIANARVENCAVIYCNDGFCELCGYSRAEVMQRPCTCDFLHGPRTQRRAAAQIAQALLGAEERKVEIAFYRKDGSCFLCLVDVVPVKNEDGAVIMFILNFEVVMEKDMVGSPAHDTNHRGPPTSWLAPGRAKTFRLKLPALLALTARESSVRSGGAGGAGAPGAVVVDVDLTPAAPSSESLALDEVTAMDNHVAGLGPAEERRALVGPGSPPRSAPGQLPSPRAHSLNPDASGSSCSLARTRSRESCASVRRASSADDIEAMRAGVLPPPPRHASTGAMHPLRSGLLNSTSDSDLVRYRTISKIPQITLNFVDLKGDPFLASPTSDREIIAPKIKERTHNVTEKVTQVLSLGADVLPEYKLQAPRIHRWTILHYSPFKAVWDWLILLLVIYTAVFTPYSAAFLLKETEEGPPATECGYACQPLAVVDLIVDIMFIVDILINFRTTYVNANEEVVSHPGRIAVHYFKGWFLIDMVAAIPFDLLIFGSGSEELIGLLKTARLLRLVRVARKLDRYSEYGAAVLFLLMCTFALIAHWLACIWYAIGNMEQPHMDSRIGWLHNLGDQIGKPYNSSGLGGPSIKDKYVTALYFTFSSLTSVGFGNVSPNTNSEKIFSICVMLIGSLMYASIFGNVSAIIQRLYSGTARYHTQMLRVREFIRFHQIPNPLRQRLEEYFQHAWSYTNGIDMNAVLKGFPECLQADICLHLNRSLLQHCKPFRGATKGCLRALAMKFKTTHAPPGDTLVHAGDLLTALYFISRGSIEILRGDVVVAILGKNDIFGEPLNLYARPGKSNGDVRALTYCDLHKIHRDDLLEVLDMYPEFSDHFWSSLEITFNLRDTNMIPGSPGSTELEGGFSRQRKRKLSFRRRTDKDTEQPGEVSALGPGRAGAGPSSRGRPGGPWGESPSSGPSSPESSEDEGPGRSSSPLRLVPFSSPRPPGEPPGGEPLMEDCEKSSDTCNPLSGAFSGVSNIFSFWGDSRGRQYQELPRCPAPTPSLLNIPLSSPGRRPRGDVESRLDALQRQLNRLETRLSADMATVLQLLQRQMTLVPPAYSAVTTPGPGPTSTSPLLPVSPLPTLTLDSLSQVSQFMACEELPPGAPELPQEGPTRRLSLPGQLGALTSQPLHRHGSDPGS
Cn1c(N)c(C(=O)COC(=O)c2ccc(Cl)c(S(=O)(=O)N3CCCC3)c2)c(=O)n(C)c1=O was tested, and the “hERG current change (%, negative = inhibition) at 10uM” value was -43.9%. For Cc1cnc(C(=O)Nc2ccc(F)cc2)cn1, the “hERG current change (%, negative = inhibition) at 10uM” value was -0.2%. In the case of C=CCN1C(=O)NC(=O)C(CCc2ccncc2)(CCc2ccncc2)C1=O, the “hERG current change (%, negative = inhibition) at 10uM” value is reported as -41.8%. FC(F)(F)c1cc(-c2ccccc2)nc2ncnn12 was tested, and the “hERG current change (%, negative = inhibition) at 10uM” value was 7.8%. In the case of O=C(NCCN1CCOCC1)C(=O)NCc1ccco1, the “hERG current change (%, negative = inhibition) at 10uM” value is reported as 19.5%. For COC(=O)c1c(NC(=S)Nc2ccc(F)cc2[N+](=O)[O-])sc2c1CCCCC2, the “hERG current change (%, negative = inhibition) at 10uM” value was 4.46%. In the case of O=C(NCc1c(O)ccc2ccccc12)c1ccccc1, the “hERG current change (%, negative = inhibition) at 10uM” value is reported as 12%. In the case of CCCCOC(=O)Cn1c(=O)n(CC(=O)OCCCC)c2cc(C)ccc21, the “hERG current change (%, negative = inhibition) at 10uM” value is reported as -69.4%. O=C(CCN1C(=O)C2C3C=CC(C3)C2C1=O)N1CCN(c2ccccc2Cl)CC1 (stereo not shown) was tested, and the “hERG current change (%, negative = inhibition) at 10uM” value was -57.2%. For Cl.N=C(c1cccc([N+](=O)[O-])c1)N1CCCCCC1, the “hERG current change (%, negative = inhibition) at 10uM” value was 2.26%. In the case of CCOC(=O)N1CCC(NC(=O)c2cc3c(=O)[nH]c4ccccc4c3n2C)CC1, the “hERG current change (%, negative = inhibition) at 10uM” value is reported as -3.23%. O=C(CC1C(=O)NCCN1Cc1ccccc1)NCCN1CCCCC1=O (stereo not shown) was tested, and the “hERG current change (%, negative = inhibition) at 10uM” value was 19.1%. With CCCCCn1ccc(=N)cc1.I the “hERG current change (%, negative = inhibition) at 10uM” value was 11.7%. COc1ccc(CC(=O)NC(=S)Nc2ccc(S(N)(=O)=O)cc2)cc1 was tested, and the “hERG current change (%, negative = inhibition) at 10uM” value was -17.6%. COc1ccc(C)cc1Nc1n[n+](-c2ccccc2)c(-c2cc([N+](=O)[O-])cc(OC)c2O)s1.[Cl-] was tested, and the “hERG current change (%, negative = inhibition) at 10uM” value was 6.15%. O=C(C1COc2ccccc2O1)N1CCN(c2ccccc2F)CC1 (stereo not shown) was tested, and the “hERG current change (%, negative = inhibition) at 10uM” value was 9.47%. With COc1ccc(-c2cccc(NS(=O)(=O)c3ccc([N+](=O)[O-])cc3)c2)nn1 the “hERG current change (%, negative = inhibition) at 10uM” value was -15.2%. In the case of O=C(NCC(O)COc1ccc([N+](=O)[O-])cc1)Nc1ccccc1 (stereo not shown), the “hERG current change (%, negative = inhibition) at 10uM” value is reported as -49.4%. COc1ccc(CNCC(O)(c2ccccc2)c2ccc(F)cc2)cc1 (stereo not shown) was tested, and the “hERG current change (%, negative = inhibition) at 10uM” value was -73.3%. In the case of COc1cccc(-c2nn(-c3ccccc3)cc2CN2CCCO2)c1, the “hERG current change (%, negative = inhibition) at 10uM” value is reported as -5.81%. In the case of CC(=O)c1ccc(N2CCN(C(=O)c3cc(-c4cccnc4)nc4ccc(Br)cc34)CC2)cc1, the “hERG current change (%, negative = inhibition) at 10uM” value is reported as 2.5%. With COc1ccc(Cl)cc1C(=O)NCC(c1ccco1)N(C)C (stereo not shown) the “hERG current change (%, negative = inhibition) at 10uM” value was -4.19%. CCOC(=O)N1CCN(c2nnc(-c3ccccc3)c3ccccc23)CC1 was tested, and the “hERG current change (%, negative = inhibition) at 10uM” value was -22%. CCc1ccc(NC(=O)CN2CC(c3ccccc3)CC2=O)cc1 (stereo not shown) was tested, and the “hERG current change (%, negative = inhibition) at 10uM” value was -27.6%. For CN(Cc1ccccc1F)C(=O)CN1CCN(S(=O)(=O)c2ccc3c(c2)OCCCO3)CC1, the “hERG current change (%, negative = inhibition) at 10uM” value was -18.4%. In the case of NC(=O)c1ccc(N=Cc2ccc([N+](=O)[O-])s2)cc1, the “hERG current change (%, negative = inhibition) at 10uM” value is reported as 8.6%. O=C(Nc1nccs1)C1CCN(S(=O)(=O)c2ccc(Cl)c(C(F)(F)F)c2)CC1 was tested, and the “hERG current change (%, negative = inhibition) at 10uM” value was -0.668%. For CCOc1cc(CN2CCN(c3ncccn3)CC2)ccc1OC, the “hERG current change (%, negative = inhibition) at 10uM” value was -4.8%. With Cc1cc(C)c(C#N)c(Nc2ccccc2C)n1 the “hERG current change (%, negative = inhibition) at 10uM” value was 12.4%. For CCOc1cc(N2CCOCC2)c(OCC)cc1NC(=O)CN1CCN(Cc2ccc3c(c2)OCO3)CC1.Cl, the “hERG current change (%, negative = inhibition) at 10uM” value was -55.8%. For COc1ccc(-c2cc(=O)n(-c3nc4ccccc4[nH]3)[nH]2)cc1, the “hERG current change (%, negative = inhibition) at 10uM” value was -53.1%. Cn1c(Cc2csc(N)n2)nnc1SCC(=O)NCc1ccccc1 was tested, and the “hERG current change (%, negative = inhibition) at 10uM” value was 1.12%. COc1ccc(C)cc1N/C(N)=N/c1nc(C)cc(C)n1 was tested, and the “hERG current change (%, negative = inhibition) at 10uM” value was -74.4%. For O=C(CCNC(=O)c1ccc(Cl)cc1)NCCCN1CCOCC1, the “hERG current change (%, negative = inhibition) at 10uM” value was 4.31%. COCCNC(=O)c1ccc(CN2CCC(Cc3ccccc3)CC2)cc1 was tested, and the “hERG current change (%, negative = inhibition) at 10uM” value was -11.6%. In the case of C(=C\c1ccccc1)/C=N/N1CCN(Cc2ccccc2)CC1, the “hERG current change (%, negative = inhibition) at 10uM” value is reported as 1.45%. With Cc1cccc(Nc2nnc(SCC(=O)NCc3cccs3)s2)c1 the “hERG current change (%, negative = inhibition) at 10uM” value was 21.9%. For COc1ccc2[nH]c(CN3CCN(CC=C(C)C)C(CCO)C3)c(C)c2c1 (stereo not shown), the “hERG current change (%, negative = inhibition) at 10uM” value was -17.1%. With COc1ccc(N2CCN(CCCNC(=S)Nc3c(C)cccc3C)CC2)cc1 the “hERG current change (%, negative = inhibition) at 10uM” value was -52.4%. With Cn1c(C(=O)N[C@@H](Cc2ccccc2)C(=O)NCCC(=O)O)cc2cc(Cl)ccc21 the “hERG current change (%, negative = inhibition) at 10uM” value was 0.651%. CNC(=S)NNC(=O)c1ccc(N(C)C)cc1 was tested, and the “hERG current change (%, negative = inhibition) at 10uM” value was 0.516%. With COCC(C)NC(=O)CCc1nnc(C2(c3ccc(Cl)cc3)CCC2)o1 (stereo not shown) the “hERG current change (%, negative = inhibition) at 10uM” value was 5.14%. In the case of Cc1csc(NC(=O)C(C)Oc2ccc(Cl)cc2C)n1 (stereo not shown), the “hERG current change (%, negative = inhibition) at 10uM” value is reported as -21%. With CN(C)c1ccc(CN2CCCCCC2)cc1 the “hERG current change (%, negative = inhibition) at 10uM” value was -6.11%. With CCOC(=O)N1CCN(C(=O)COC(=O)C2CCN(S(=O)(=O)c3ccc(C)c(C)c3)CC2)CC1 the “hERG current change (%, negative = inhibition) at 10uM” value was -62.1%. For CC1Cc2ccccc2N1C(=O)CSc1nnc2c(n1)[nH]c1ccc(F)cc12 (stereo not shown), the “hERG current change (%, negative = inhibition) at 10uM” value was 12.6%. For O=C(CN1CCN(Cc2ccc3c(c2)OCO3)CC1)Nc1ccc(N2CCOCC2)cc1, the “hERG current change (%, negative = inhibition) at 10uM” value was -6.54%. With COc1ccc(S(=O)(=O)NCC(c2cccnc2)N2CCN(Cc3ccccc3)CC2)cc1C (stereo not shown) the “hERG current change (%, negative = inhibition) at 10uM” value was -79.6%. For Cc1ccc(NC(=O)C[n+]2cc(-c3ccccc3)n3c2CCC3)c(C)c1.[Cl-], the “hERG current change (%, negative = inhibition) at 10uM” value was -9.62%. O=C(CN1CCN(S(=O)(=O)c2ccc(F)cc2)CC1)Nc1cc(C(F)(F)F)ccc1Cl was tested, and the “hERG current change (%, negative = inhibition) at 10uM” value was -4.15%. In the case of CCOC(=O)c1cc2c(=O)n3ccccc3nc2n(CCCOC)c1=NC(=O)C(C)(C)C, the “hERG current change (%, negative = inhibition) at 10uM” value is reported as -7.42%. With Cc1cc(C)n(-c2cc(N3CCN(C(=O)c4cccc(Br)c4)CC3)ccc2[N+](=O)[O-])n1 the “hERG current change (%, negative = inhibition) at 10uM” value was -67.6%. For CN(C)C(CNS(=O)(=O)c1ccc(Br)cc1)c1cccnc1 (stereo not shown), the “hERG current change (%, negative = inhibition) at 10uM” value was -11.3%. For COc1cccc(-n2c(CNc3ccc(F)cc3)nnc2SCC(N)=O)c1, the “hERG current change (%, negative = inhibition) at 10uM” value was -11.8%. In the case of CCC(C)N(C(=O)COc1ccccc1C(=O)NCc1ccccc1)C1CCS(=O)(=O)C1 (stereo not shown), the “hERG current change (%, negative = inhibition) at 10uM” value is reported as -39.2%.
